The campaign covered roughly 65,000 compounds. About 45 (0.07%) were called active. The list is a sample of the results. A number with no mark means an inactive call. The call rests on the fitted dose curve.
Test system: Schistosoma mansoni peroxiredoxin 2 (Prx2)
Assay: Schistosoma Mansoni Peroxiredoxins (Prx2)
Settings: S. mansoni Prx2 activity coupled to TGR/GSH (TGR is thioredoxin glutathione reductase), NADPH fluorescence loss, qHTS
Text: NIH Molecular Libraries Screening Centers Network [MLSCN]
NIH Chemical Genomics Center [NCGC]
David Williams [Illinois State University]
Schistosoma mansoni, a causative agent of schistosomiasis, resides in the bloodstream of their host up to 30 years without being eliminated by the host immune attack. One proposed survival mechanism is the production of an antioxidant "firewall" that neutralizes the oxidative assault of the host's immune attack. Schistosoma mansoni peroxiredoxins (Prx) are important parasite antioxidant proteins that play a crucial role in redox balance mechanisms. […] First, the proteins are essential for the parasite survival. […] Third, the protein(s) is amenable for study at the molecular level and can be produced in bacteria in large quantities, in soluble and active form. Inhibition of Prx activity was screened in a coupled-enzyme format with reducing equivalents being transferred from NADPH to […] intermediate via thioredoxin/glutathione reductase (TGR)-catalyzed reaction, then from thioredoxin to hydrogen peroxide via Prx-catalyzed electron transfer. A decrease in the fluorescence intensity of NADPH was used to measure the enzyme activity. Purified S. mansoni TGR and Prx were provided by Professor David L. Williams, Illinois State University.
NCGC Assay Protocol Summary:
100 mM phosphate buffer, pH 7.4, 10 mM EDTA, 0.01% Tween-20.
100 uM NADPH/25 nM TGR/700 uM GSH/50 nM Prx2 mixture in columns 1, 2, 5-48. Titration of control potassium antimonyl tartrate (PAT, from 1 mM, then 1:5) pin-transferred to lower half of column 2. Column 1 and upper half of column 2 are neutral (100% activity).
Three uL of reagents were dispensed to 1536-well Greiner black plates. Compounds and controls (20 nL) were transferred via Kalypsys PinTool. The plates were incubated for 15 min at room temperature, and then a 1 uL aliquot of 400 uM NADPH/700 uM GSH was added, immediately followed by a 1uL aliquot of 2.5 mM H2O2 (to start the reaction). The plate was transferred to ViewLux (Perkin-Elmer) High-throughput CCD imager where kinetic measurements (every 30 sec, for a total of 8 min) of NADPH fluorescence were taken using 365 nm excitation/450 nm emission filter set. During dispense, enzyme-containing reagent bottles were kept submerged into 4 deg C water bath to minimize degradation.
Keywords: NIH Roadmap, MLSCN, MLI, MLSMR, David Williams, Peroxyredoxin, Schistosoma mansoni, prx2, prx, , qHTS, NCGC
Potency means the concentration at half of the fitted maximal effect.

Compound | Potency
O=C(O)CS(=O)c1ccc2c3c(cccc13)C(=O)c1ccccc1-2 (stereo not drawn) | > 57 µM
CC(C)NC(=O)N1CC[C@@]2(CCCN(C(=O)c3cccn3C)C2)C1 | > 57 µM
COC(=O)N1CCC2(CCCN(c3ccncc3)C2)CC1 | > 57 µM
COCCNc1ncnc2ccc(-c3cccnc3)cc12 | > 57 µM
Cc1nc2cnc(N3CCN(C)CC3)nc2n(C[C@H]2CCCO2)c1=O | > 57 µM
COc1ccc2[nH]cc(CCNc3cc(-c4ccccc4CN(C)C)ncn3)c2c1 | > 57 µM
COc1ccc(CNc2ncncc2-c2ccccc2OC)c(OC)c1 | > 57 µM
COc1ccccc1-c1nc(N2CCN(C)CC2)c2ccccc2n1 | > 57 µM
C[C@]12CC[C@@H]3C(=CCc4cc(O)ccc43)[C@@H]1CCC2=O | > 57 µM
CC(N)=NCc1cccc(CN)c1 | > 57 µM
CN=C(NC#N)NCCSCc1nc[nH]c1C | > 57 µM
ClC(Cl)(Cl)C(N1CCN(c2ccccc2)CC1)N1CCN(c2ccccc2)CC1 | > 57 µM
COc1cccc(Cn2c(=O)cnc3cncnc32)c1 | > 57 µM
Cc1ccc(NC(=O)c2cccc(N(C)C)c2)cc1NC(=O)c1ccc(O)cc1 | > 57 µM
COc1ccc(Oc2ncc3nc(C)c(=O)n(-c4ccccc4)c3n2)cc1 | > 57 µM
CC1=CC(=O)C2=C(C)C[C@H](O)[C@@H]3[C@@H](OC(=O)[C@H]3C)[C@H]12 | > 57 µM
Cc1cnc(CNc2cc(-c3c(C)noc3C)ncn2)cn1 | > 57 µM
COCCn1c(=O)c(-c2cc(F)cc(F)c2)nc2cnc(N3CCNCC3)nc21 | > 57 µM
CCCC(C(=O)OCCN(CC)CC)(c1ccccc1)c1ccccc1 | > 57 µM
O=c1cnc2cnc(Nc3ccccc3)nc2n1Cc1ccc(F)cc1 | > 57 µM
O=C1C(c2ccccn2)=[N+]([O-])c2ccccc21 | > 57 µM
CN(Cc1ccco1)c1ncncc1-c1ccoc1 | > 57 µM
C[C@H]1O[C@@H](CC(=O)O)Cc2c1c(O)c1c(O)cc(-c3cc(=O)c4c(=O)c5c(c(=O)c=4c3=O)C[C@H](CC(=O)O)O[C@@H]5C)c(O)c1c2O | > 57 µM
NS(=O)(=O)c1cc(Cl)c(Cl)c(S(N)(=O)=O)c1 | > 57 µM
CCC(C)(C)N=C(NC#N)Nc1cccnc1 | > 57 µM
COc1ccc(CNc2ncncc2-c2ccccc2C)c(OC)c1 | > 57 µM
Cn1cc(-c2nc3cnc(N4CCNCC4)nc3n(CCc3ccccc3)c2=O)c2ccccc21 | > 57 µM
CN(C)c1ccc(-c2nc(NCCN3CCOCC3)c3ccccc3n2)cc1 | > 57 µM

— PubChem BioAssay AID448 (National Center for Advancing Translational Sciences (NCATS), 2006)
